This note sets out measurements from PubChem BioAssay (Tox21).

Test [1] in a line: A CellTox Green Cytotoxicity Assay to monitor cytotoxicity in HEK293 cells - 32 hour (AID 1224881). Note: nearly all actives have a fitted effect of over 40% in size. In outline: (§1)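 Cells (HEK293, 600/well) and dye reagent are dispensed together. After 5 h at 37 C, 23 nL compound is pinned in. Plates stay at 37 C for 40 h with fluorescence read at 0h, 8h, 16h, 24h, 32h and 40h.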
A short description of test [2]: A CellTox Green Cytotoxicity Assay to monitor cytotoxicity in HepG2 cells - 0 hour (AID 1224882). Note: nearly all actives have a fitted effect of over 35% in size. Summed up:
(§2)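 Cells and non-lytic dye reagent are dispensed together (600 HepG2 cells/well) and incubated 5 h before DMSO compound transfer. Kinetic fluorescence is then recorded in the same wells during 40 h at 37 C.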

A short description of test [3]: A CellTox Green Cytotoxicity Assay to monitor cytotoxicity in HepG2 cells - 32 hour (AID 1224883). Note: nearly all actives have a fitted effect of over 50% in size. In outline: as §2
A short description of test [4]: A CellTox Green Cytotoxicity Assay to monitor cytotoxicity in HEK293 cells - 8 hour (AID 1224884). Note: nearly all actives have a fitted effect of over 35% in size. Summed up: as §1
The nature of test [5]: qHTS RealTime-Glo MT Cell Viability Assay in HepG2 cells - 16 hour (AID 1224885). Note: nearly all actives have a fitted effect of over 50% in size. In outline:
(§3)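 Tox21 10K library screened in qHTS format on HepG2 cells carrying RealTime-Glo reagents. Compounds were added after a 5 h preincubation, and the luminescent signal from continuous culture was measured repeatedly during 40 h treatment.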
(Quantitative high-throughput screening tests each substance at several concentrations.)

The nature of test [6]: qHTS RealTime-Glo MT Cell Viability Assay in HEK293 cells - 24 hour (AID 1224886). Note: top concentration of the series differs between compounds; nearly all actives have a fitted effect of over 50% in size. Summed up:
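Luminescence generated by NanoLuc from substrate produced by living HEK293 cells served as the viability signal. Each value reflects the reading at its stated time point during continuous 40 h compound exposure at 37 C.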

The nature of test [7]: A CellTox Green Cytotoxicity Assay to monitor cytotoxicity in HEK293 cells - 16 hour (AID 1224888). Note: nearly all actives have a fitted effect of over 35% in size. In outline: as §1
A short description of test [8]: qHTS RealTime-Glo MT Cell Viability Assay in HepG2 cells - 0 hour (AID 1224889). Note: nearly all actives have a fitted effect of over 50% in size. In outline:
as §3

A short description of test [9]: A CellTox Green Cytotoxicity Assay to monitor cytotoxicity in HepG2 cells - 8 hour (AID 1224890). Note: nearly all actives have a fitted effect of over 45% in size. In outline:
as §2

Test [10] is described as follows: qHTS assay to identify small molecule antagonists of the estrogen receptor alpha (ER-alpha) signaling pathway using the BG1 cell line in the presence of 0.1 nM 17-beta-estradiol - cell viability counter screen (AID 1259241). Note: nearly all actives have a fitted effect of over 40% in size. In outline: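 The cell line endogenously expresses full-length ER-alpha and carries four EREs driving luciferase. Cells are cultured 5 days hormone-free, treated 22 hr with compounds and 0.1 nM estradiol, then viability is read by fluorescence.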

Test [11] in a line: qHTS assay to identify small molecule antagonists of the androgen receptor (AR) signaling pathway using the MDA cell line in the presence of 0.5 nM R1881 - cell viability counter screen (AID 1259242). Note: nearly all actives have a fitted effect of over 45% in size. In outline:
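Steps: plate MDA-kb2 cells, rest 5 hr at 37C without CO2; pin in compounds in DMSO; add R1881 to 0.5 nM final; incubate 16 hr; add CellTiter-Fluor, 30 min; read fluorescence.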

In test [12] the target is Estrogen receptor (Homo sapiens) (UniProt P03372). Put plainly: qHTS assay to identify small molecule antagonists of the estrogen receptor alpha (ER-alpha) signaling pathway using the BG1 cell line in the presence of 0.1 nM 17-beta-estradiol (AID 1259244). Note: nearly all actives have a fitted effect of over 50% in size. Summed up:
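Antagonist mode: compounds in DMSO are pinned onto VM7Luc4E2 reporter cells, 0.1 nM final 17beta-estradiol is added, and after 22 h at 37C luciferase luminescence is measured with ONE-Glo.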

The nature of test [13]: qHTS assay to identify small molecule HDAC inhibitors (AID 1259364).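 Note: wild-type HCT-116 cells with endogenous class I/II HDAC activity; top concentration of the series differs between compounds; nearly all actives have a fitted effect of over 45% in size.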 In outline: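 Cells (HCT-116, wild type) are seeded at 1,500 per well, incubated overnight, treated with compound in DMSO for 2 hr, then developed with HDAC-Glo I/II reagent for 30 min at room temperature.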
The nature of test [14]: qHTS assay to identify small molecule HDAC inhibitors - cell viability counter screen (AID 1259365). Summed up: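 Viability readout: CellTiter-Glo luminescence. Wild-type HCT-116 cells, 2hr compound treatment following overnight attachment at 37 C.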
A short description of test [15]: qHTS assay to identify small molecule agonists of the sonic hedgehog signaling (Shh) pathway - cell viability counter screen (AID 1259366). Note: nearly all actives have a fitted effect of over 50% in size. Summed up:
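Viability measured fluorometrically (CellTiter-Fluor, 1hr, 37C) in 3T3 Gli1-Luc reporter cells after 23hr compound exposure within a 24hr incubation at 37C/5% CO2.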

The nature of test [16]: qHTS assay to identify small molecule agonists of the sonic hedgehog signaling (Shh) pathway (AID 1259368; calls by dose curve;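 note: NIH/3T3-derived 3T3Gli1-Luc cells carrying a stable Gli1-driven firefly luciferase reporter; series mostly up to about 92 µM; nearly all actives have a fitted effect of over 15% in size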). In outline:
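Cells of a mouse NIH/3T3 clone stably expressing luciferase under the Gli1 transcriptional response element are exposed to test chemicals for 24 hr at 37 C. Pathway activation is detected as a rise in luminescence.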

A short description of test [17]: qHTS assay to identify small molecule antagonists of the sonic hedgehog signaling (Shh) pathway - cell viability counter screen (AID 1259367). Note: nearly all actives have a fitted effect of over 55% in size. Note: potency is the fitted concentration of half-maximal effect. In outline: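 Viability was read by CellTiter-Fluor fluorescence in the same wells, reagent added 23 hr into compound treatment and incubated 1 hr at 37C. The 3T3 Gli1-Luc reporter cells (2,000/well) received conditioned medium after compound and ran 24 hr.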

A short description of test [18]: qHTS RealTime-Glo MT Cell Viability Assay in HEK293 cells - 8 hour (AID 1224887). In outline:
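Real-time viability in HEK293: signal arises when living cells convert a prosubstrate for NanoLuc in the medium, so luminescence tracks viable cell number. Compound (23 nL, DMSO) added 5 h post-seeding; kinetic reads at 0–40 h, 37 C.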

Test [19] in a line: qHTS assay to identify small molecule phospholipidosis (PLD) inducers (AID 1259344; active = well fitted curve in the direction sought with a large enough effect; an effect the other way counts as inactive or inconclusive). Summed up:
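Phospholipid accumulation was scored by imaging: fixed, Hoechst-counterstained HepG2 cells stained with LipidTOX Red after 24 h compound exposure at 37 C. Read-outs were pit count and pit intensity per well or per cell, with amiodarone and DMSO controls.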

Results filed as inconclusive are left out. Where a structure was tested more than once in an assay, its records may differ in their call. Active and inactive are the calls of the source. Unless noted, calls come from the whole dose curve; as a rule, active = well fitted curve in the direction sought with a large enough effect in the repeat runs; inconclusive = weak or mixed curves; inactive = no such curve, though single readings can be large; an effect the other way counts as inactive or inconclusive.

Estrogen receptor (Homo sapiens), sequence (P03372 whole entry, looked up): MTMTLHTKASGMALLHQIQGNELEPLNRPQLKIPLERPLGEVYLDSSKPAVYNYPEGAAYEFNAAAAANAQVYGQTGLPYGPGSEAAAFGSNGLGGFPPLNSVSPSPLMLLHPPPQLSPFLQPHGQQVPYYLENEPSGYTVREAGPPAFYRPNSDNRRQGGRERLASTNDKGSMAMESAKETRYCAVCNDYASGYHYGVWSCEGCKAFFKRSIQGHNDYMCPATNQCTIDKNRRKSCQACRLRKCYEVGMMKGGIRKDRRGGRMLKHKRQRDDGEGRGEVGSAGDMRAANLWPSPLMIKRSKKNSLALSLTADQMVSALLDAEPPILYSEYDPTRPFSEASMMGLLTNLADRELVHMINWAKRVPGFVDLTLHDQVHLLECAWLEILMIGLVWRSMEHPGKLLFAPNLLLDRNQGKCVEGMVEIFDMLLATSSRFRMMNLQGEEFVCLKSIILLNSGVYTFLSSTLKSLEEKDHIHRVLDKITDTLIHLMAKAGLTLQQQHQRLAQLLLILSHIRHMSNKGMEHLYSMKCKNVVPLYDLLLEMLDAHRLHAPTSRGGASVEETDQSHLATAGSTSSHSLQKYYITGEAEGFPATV

As for `C(COCC1CO1)OCC1CO1` (stereo not drawn), the Potency result in [1], in test [3], in test [4], in test [5], in test [6] and in [7] was “inactive” throughout. The Potency result in test [9], in test [11], in test [12], in [13] and in test [15] was “inactive” in each case. Further, the result in test [2], in test [8], in [10], in test [14] and in test [16] was inactive.

For the molecule `CCCCCCCCBr`, the Potency entry in test [1], in test [3], in [4], in test [5], in test [6] and in test [7] was “inactive” each time. The Potency entry in test [9], in [11], in test [13], in test [15] and in test [17] was “inactive” in each case. Also, the outcome in test [2], in [8], in [10], in [14] and in test [16] was inactive.

For `CC(C)[N+](C)(CCC(C(N)=O)(c1ccccc1)c1ccccc1)C(C)C`, the Potency entry in test [1], in [3], in [4], in test [6], in test [18] and in [7] was “inactive” throughout. The Potency result in test [9], in test [11], in test [12], in [19], in test [13] and in test [15] was “inactive” throughout. Besides, in [17], the Potency result is “inactive”. Further, the molecule was classed as inactive in [2], in test [8], in test [10], in test [14] and in test [16].

Consider `CCC(=O)c1ccc(Cl)cc1`, for which the Potency result in [1], in test [3], in test [4], in test [5], in test [6] and in test [9] was “inactive” in each case. The Potency entry in test [11], in test [13], in [15] and in test [17] was “inactive” each time. The call in [2], in [8], in test [10], in [14] and in [16] was inactive.

Take `ClC(Cl)(Cl)Cl`: the Potency result in test [1], in test [3], in test [4], in test [6], in [18] and in test [7] was “inactive” each time. Besides, the Potency result in [9], in test [11], in test [12], in [19], in [15] and in test [17] was “inactive” in each case. Further, the molecule was classed as inactive in test [2], in [8], in [10], in [14] and in test [16].

As for `CC(C)(C)C(=O)C(Cl)Cl`, the Potency entry in [1], in [3], in test [4], in [5], in test [6] and in test [7] was “inactive” in each case. The Potency entry in [9], in test [11], in test [15] and in test [17] was “inactive” throughout. Besides, the call in test [2], in test [8], in test [10], in test [14] and in [16] was inactive.

Take `O=C(O)C(F)(F)C(F)(F)C(F)(F)C(F)(F)C(F)(F)C(F)(F)F`: the Potency result in test [1], in test [3], in test [4], in test [5], in test [6] and in test [9] was “inactive” in each case. In addition, the Potency result in test [11], in test [15] and in test [17] was “inactive” in each case. The molecule was classed as inactive in test [2], in test [8], in test [10] and in test [14].

For `ClCCN1CCCC1`, the Potency entry in test [1], in [3], in [4], in [5], in [6] and in [7] was “inactive” throughout. Besides, the Potency entry in test [9], in test [11], in test [12], in test [13], in test [15] and in test [17] was “inactive” each time. Moreover, the molecule was classed as inactive in test [2], in test [8], in test [10], in test [14] and in test [16].

`CC(C)(C)NC[C@H](O)c1ccc(O)cc1Cl`: the Potency result in [1], in test [3], in test [4], in test [5], in [6] and in [18] was “inactive” throughout. Moreover, the Potency result in test [9], in test [11], in test [13], in test [15] and in [17] was “inactive” in each case. The molecule was called inactive in test [2], in test [8], in test [10], in test [14] and in test [16].

As to `CCN1CCCC1CNC(=O)C(O)(c1ccccc1)c1ccccc1` (stereo not drawn), the Potency result in test [1], in test [3], in [4], in [5], in [6] and in test [18] was “inactive” throughout. In addition, the Potency result in test [9], in [11], in test [13], in [15] and in test [17] was “inactive” throughout. In addition, the call in test [2], in test [8], in test [10], in [14] and in test [16] was inactive.

In the case of `NCC1(CC(=O)O)CCCCC1`, the Potency result in test [1], in [3], in test [4], in test [5], in test [6] and in test [7] was “inactive” each time. The Potency result in test [9], in test [11], in [13], in test [15] and in [17] was “inactive” throughout. Moreover, the molecule was called inactive in test [2], in [8], in [10], in [14] and in [16].

Regarding `CS(=O)(=O)Cl`, the Potency result in test [1], in test [3], in test [4], in test [5], in test [6] and in test [9] was “inactive” each time. Also, the Potency result in test [11], in test [12], in [13], in [15] and in [17] was “inactive” each time. Moreover, the result in [2], in [8], in test [10], in test [14] and in test [16] was inactive.

As to `C=CC1(C)OC(=O)N(c2cc(Cl)cc(Cl)c2)C1=O` (stereo not drawn), the Potency entry in [1], in [3], in test [4], in [6], in [18] and in [7] was “inactive” throughout. The Potency result in test [9], in test [11], in test [12], in test [13] and in test [15] was “inactive” in each case. The molecule was classed as inactive in [2], in test [8], in test [10], in [14] and in test [16]. In addition, in test [17], the Potency is 54.2 µM (active) and inactive.
